# Assay outcomes as filed in PubChem.
# Only some compounds are listed: those with a hit (about 9.5% of all), similar ones and a draw of the others.
# Pf growth 48h – inhibits P. falciparum growth in the first generation, 48 h | 310,000 tested, 5.9% active | Potency, µM (series often up to 28.7 µM), most hits filed as inhibitors | P. falciparum luciferase growth in erythrocytes, 48 h
#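 Luciferase-expressing parasites in RBCs, 2% Hct / 0.1% parasitemia final; RPMI 1640 + 0.5% Albumax; 37 C, 5% CO2, one generation; luminescence read-out, lower signal = inhibition.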
# Pf growth 96h – inhibits malaria parasite growth, 96 h. P. falciparum luciferase reporter growth, 96 h. Potency, µM (top dose mostly 28.7 µM), most hits filed as inhibitors. 320,000 tested, 6.9% active
#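 Compounds incubated with erythrocytes infected by luciferase-expressing P. falciparum (2% hematocrit, 0.05% parasitemia final) for 96 hours, 37 C in 5% CO2. Growth inhibition scored as decreased luciferase luminescence.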
# RE007 growth inh – less growth of the S. pombe RE007 Vpr strain. 360,000 tested, 0.21% active. Potency, µM (titrated, usually from 92.2 µM), most hits filed as inhibitors. AID 651644. S. pombe RE007 Vpr strain, BacTiter-Glo ATP luminescence, 24 h; active = well fitted falling curve with a large enough effect; inconclusive = small, poorly fitted or top-dose-only effect; inactive = no such curve, though single readings can be large or run the other way; also: nearly all actives have a fitted effect of over 50% in size
#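 Fission yeast strain RE007, carrying one chromosomally integrated HIV-1 vpr copy, was seeded at OD 0.01 in PMG+AL medium with 23 nL pinned compound. After 24 h at 30 °C and 99% humidity, viability was read by BacTiter-Glo luminescence.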
# SARS PLpro yeast – blocks SARS-CoV papain-like protease in a yeast assay | S. cerevisiae expressing SARS-CoV PLpro, growth rescue | Potency, µM (titrated, usually from 32.9 µM), most hits filed as activators | 330,000 tested, 0.19% active | AID 485353; calls by dose curve; also: nearly all actives have a fitted effect of over 55% in size
# NS1 function inh – blocks influenza NS1 protein function | Potency, µM (highest dose often 46.1 µM) | 270,000 tested, 0.4% active; calls by dose curve; also: actives are rising curves; nearly all actives have a fitted effect of over 50% in size
#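 OD600 was taken as the measure of yeast growth restored by compound in an NS1-expressing S. cerevisiae strain. Cells had been washed out of glucose medium and diluted 1:100 into galactose -URA medium, pH 6.0.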
# A number is an active result; . = inactive; ? = inconclusive; / = no result given. Unless noted, calls follow the shape of the dose curve; as a rule, active = well fitted inhibition curve with a large enough effect; inconclusive = small, poorly fitted or top-dose-only effect, or another doubt; inactive = no such curve, though single readings can be large or run the other way.
SMILES,Pf growth 48h,Pf growth 96h,RE007 growth inh,SARS PLpro yeast,NS1 function inh
CN(C)c1ccc(C(C[N+](=O)[O-])c2c(N)n(C)c(=O)n(C)c2=O)c(F)c1C#N (stereo unspecified),.,.,?,.,.
CCOC(=O)Cc1cc(-c2ccc(O)cc2)nc2ccc3ccccc3c12,?,12µM,.,.,.
CCC(C)(C)NC(=S)Nc1ccccc1C,10µM,?,.,.,/
COc1ccc(CC2SC(N)=NC2=O)cc1 (stereo unspecified),.,?,.,.,.
Cc1ccccc1OCCC(=O)Nc1ccc(S(=O)(=O)N2CCCC2)cc1,/,/,.,/,/
Cc1ccc(N(CC(=O)NC(C)C)C(=O)CCC(=O)Nc2ccccn2)cc1,.,3.7µM,.,.,.
O=C(COc1ccc(NC(=O)c2cccs2)cc1)c1ccc(F)cc1,?,.,.,.,.
COc1ccc(C(=O)Nc2ccccc2C(=O)NC(Cc2ccc(O)cc2)C(=O)NNC(=O)c2ccccc2Cl)cc1 (stereo unspecified),5.2µM,.,.,.,?
CCOc1cccc(C(=O)Nc2ccccc2N2CCN(C(=O)C(C)C)CC2)c1,9.3µM,13µM,.,.,.
Oc1cccc(-c2ccc3nccn3c2)c1,/,/,.,/,/
Cc1ccn(CCC(=O)N2CCCC(CCC(=O)NCc3ccc(F)c(F)c3)C2)n1 (stereo unspecified),.,12µM,.,.,.
Cc1nn(C)c(Oc2cccc(Cl)c2)c1C#N,.,.,.,.,/
CC(=O)N(CCc1cccc(C)c1)Cc1cc2cc(C)ccc2[nH]c1=O,.,.,.,.,.
[O-][n+]1c(/C=C/c2ccccc2)ccc2ccccc21,.,6.6µM,.,.,.
CCCCCCCCCCCCCCCCOCCOCCOCCOCCOCCOCCOCCOCCOCCOCCOCCOCCOCCOCCOCCOCCOCCOCCOCCOCCO,13.5µM,6.75µM,/,/,/
COc1cc(C=Cc2nnc3c4ccccc4cnn23)cc(OC)c1OC,/,/,.,/,/
CCC(C(=O)NC1CCCC1)N(Cc1ccco1)C(=O)CNS(=O)(=O)c1ccccc1 (stereo unspecified),.,.,.,.,.
CCN(CC)Cc1c(NC(=O)c2ccccc2)sc(C)c1C,.,.,.,.,/
O=C(NCc1ccccc1)c1nc2c(nnn2Cc2cccc(Cl)c2)c(=O)[nH]1,.,2.94µM,.,.,.
CCOC(=O)C1CCCN(c2cc(=O)n(C3CCCCC3)c(=O)[nH]2)C1 (stereo unspecified),.,.,.,.,/
COc1cccc(NC(=O)C2CCN(c3cnccn3)CC2)c1,.,.,.,.,.
O=C(NC(Cc1ccccc1)C(=O)O)C1CCN(S(=O)(=O)c2ccccc2C(F)(F)F)CC1 (stereo unspecified),.,.,.,.,.
CN(C)CCNc1ncnc2c1sc1nc(N3CCOCC3)c3c(c12)CC(C)(C)SC3,?,?,.,.,.
CCOC(=O)C1=C(C)N=c2s/c(=C\c3ccncc3)c(=O)n2C1c1ccc2c(c1)OCO2 (stereo unspecified),4.1µM,.,.,.,.
Cc1cc(C)n(-c2cc(N3CCN(C(=O)c4cccc(Br)c4)CC3)ccc2[N+](=O)[O-])n1,?,9.3µM,.,.,.
SMILES,Pf growth 48h,Pf growth 96h,RE007 growth inh,SARS PLpro yeast,NS1 function inh
CC(C)(C)c1ccccc1OCC(=O)NCc1ccccc1,.,.,.,.,.
CN(C)c1ccc2c(c1)Sc1cc(N(C)C)ccc1N2C(=O)c1ccccc1,3.7µM,1.7µM,.,.,.
O=S(=O)(Nc1nc2ccccc2nc1N1CCN(c2ccccc2)CC1)c1ccc(F)cc1,.,.,.,.,.
CC(C)=CCCC(C)CN1CCC(N2CCC(C(=O)NC(C)C)CC2)CC1 (stereo unspecified),5.2µM,?,.,.,.
CCC(=O)N1CCC2(CC1)Oc1ccc(F)cc1C(=O)C21CC(c2ccccc2)=NO1 (stereo unspecified),.,?,.,.,.
CCN(CC)c1ncnc2scc(C3COc4ccccc4O3)c12 (stereo unspecified),8.3µM,.,.,.,.
COc1ccc2oc(C(=O)NCc3ccccc3CN3CCCC3)c(C)c2c1,12µM,?,.,.,/
CCOc1ccccc1NC(=O)c1cc(S(=O)(=O)N2CCOCC2)ccc1C,.,11.7µM,.,.,.
Cc1cc(C)n(-c2ccc(NC(=O)C3CCCCN3C(=O)c3ccoc3C)cc2)n1 (stereo unspecified),.,.,.,.,.
C=CCC[C@H](CCCCC)OC(=O)/C=C/[C@@H](O)[C@H](O)C[C@@H](O)CC=C,/,/,.,/,/
C[n+]1ccccc1/C=C/c1ccc(C#N)cc1,.,?,.,.,.
COc1ccc(/C=C2\SC(=S)N(CCCC(=O)Nc3ccc(C(=O)O)cc3)C2=O)cc1OC,11.7µM,?,.,.,.
CCc1ccc(-c2cc(C)no2)cc1S(=O)(=O)NCc1ccc(OC)c(OC)c1,.,.,.,.,.
COc1ccc(COc2cc(-c3cccc(OC)c3)nc3ccc(NC(=O)c4ccc(OC)cc4)cc23)cc1,13µM,4.7µM,.,.,?
COC(=O)c1ccc(N2C(=O)CC(N3CCOCC3)C2=O)cc1 (stereo unspecified),.,.,28µM,.,.
O=c1[nH]c2c(cc1CNCCN1CCOCC1)c(-c1cccc(F)c1)nn2-c1ccccc1,2.08µM,.,/,.,.
Cc1ccc(CNC(=O)COc2ccccc2-c2ccccc2)cc1,.,10µM,.,.,.
CC(=O)c1ccc(OCCCC(=O)OCC(=O)N2CCN(c3ccccc3)CC2)cc1,/,9.3µM,.,.,.
Cc1cccc(C2c3[nH]c4ccccc4c3CCN2C(=O)c2noc3c2CCCC3)n1 (stereo unspecified),?,13µM,.,.,.
CCCn1c(N2CCN(Cc3cccc(C)c3)CC2)nc2c1c(=O)[nH]c(=O)n2C,/,1.85µM,.,.,.
CCOc1ccc(S(=O)(=O)N(CC(=O)N/N=C/c2cccs2)c2ccc(C)cc2)cc1,13µM,?,.,.,.
Cc1cc(Br)ccc1NC(=S)NCCc1ccccc1,.,11.7µM,.,.,.
CC1CCN(c2cc(N3CCN(C(=O)c4ccc(F)c(F)c4)CC3)c([N+](=O)[O-])cc2F)CC1,.,.,.,.,.
CCOC(=O)C1CCN(C(=O)c2cccc(Cl)c2)CC1,.,7.38µM,.,.,.
Cc1cccc(N(C)S(=O)(=O)c2csc(C(N)=O)c2)c1,.,0.657µM,.,.,.
O=C(O)CC1S/C(=N/N=C/C=C/c2ccccc2)NC1=O (stereo unspecified),.,.,.,.,.
Cc1c(C(=O)N2CCN(Cc3ccccc3)CC2)oc2c1C(=O)CCC2,.,.,.,.,.
COc1cccc(/C=C2\NC(=O)NC2=O)c1O,.,0.928µM,.,.,.
O=C(Nc1nc(-c2cccs2)cs1)c1ccc(S(=O)(=O)N2CCCCC2)cc1,?,.,.,.,.
